High-throughput results from PubChem.
D2 ag-1: agonists of human D2 dopamine receptor | P14416 | HEK293 T-REx D2 cells, calcium flux agonist mode | activation, % at 2 µM | 340,000 tested, 0.53% active | AID 485358;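 active means activation over 3 SD above normal in the single-dose calcium agonist read, cut at about 30% in these data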; further: 0% is about no effect
Target sequence (P14416 whole entry, looked up): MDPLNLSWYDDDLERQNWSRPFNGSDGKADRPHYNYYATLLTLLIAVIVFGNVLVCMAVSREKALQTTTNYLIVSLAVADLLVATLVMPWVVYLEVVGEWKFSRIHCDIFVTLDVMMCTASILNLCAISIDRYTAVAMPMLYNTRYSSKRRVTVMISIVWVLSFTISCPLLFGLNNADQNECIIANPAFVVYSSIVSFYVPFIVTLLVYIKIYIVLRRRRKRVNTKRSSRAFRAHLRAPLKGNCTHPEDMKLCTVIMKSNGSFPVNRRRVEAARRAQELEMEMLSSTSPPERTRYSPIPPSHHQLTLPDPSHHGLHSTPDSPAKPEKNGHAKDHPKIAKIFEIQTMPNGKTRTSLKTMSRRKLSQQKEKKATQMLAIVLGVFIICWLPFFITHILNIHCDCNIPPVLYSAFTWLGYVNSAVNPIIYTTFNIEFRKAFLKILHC
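Agonism scored from kinetic calcium signal (1 read/sec, 180 s) following compound pin transfer, after a 10 s baseline. Cells: HEK293 Trex line expressing inducible D2 receptor coupled to calcium, dye-loaded after overnight culture at 30 C.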
D2 antagonist: D2 dopamine receptor (human) antagonism | P14416 | HEK293 TREx D2 cells, calcium flux, dopamine EC80 | inhibition, % at 10 µM | 340,000 tested, 2% active | AID 485344; in the data active means inhibition above about 30%; inactive means below that, where a call was filed; further: 0% is about no effect
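Antagonism is scored as inhibition of an EC80 dopamine-evoked calcium signal in a force-coupled, tetracycline-inducible HEK293 T-REx D2 line, with compound present 180 s before agonist.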
D2 ag-2: activates the human D2 dopamine receptor | P14416 | DiscoveRx PathHunter D2 beta-arrestin, luminescence, 90 min; 100% = 57 uM dopamine signal | activation, % (concentration not given with the values) | 360,000 tested, 0.084% active | AID 624465; in the data active means activation above about 40%
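DiscoveRx PathHunter D2 beta-arrestin cells (2,100/well) attached overnight, then compound-stimulated 90 min at 37 C in HBSS/10 mM HEPES/0.1% Tween-20 buffer; beta-galactosidase complementation read by luminescence after 1 h at ambient temperature. Dopamine 57 uM final (EC100) as control.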
D2 PAM-1: potentiates the human D2 dopamine receptor allosterically. P14416. DiscoveRx D2 beta-arrestin cells, luminescence, 90 min; 100% = 57 uM dopamine signal. potentiation, % (concentration not given with the values). 360,000 tested, 0.23% active; in the data active means potentiation above about 50%
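PathHunter beta-arrestin assay in DiscoveRx D2 cells. Compounds were added with an EC20 of dopamine (50 nM final) for 90 min at 37 deg C. Luminescence was read 1 h after detection reagent, with 57 uM dopamine as the EC100 control.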
D2 PAM-2: D2 dopamine receptor (human) potentiation; potentiation, % at 10 µM; P14416; 340,000 tested, 0.34% active; HEK293 T-REx D2, calcium flux, EC20 dopamine potentiation; AID 485347;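 active means potentiation over 3 SD above the plate norm, cut at about 30% in these data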; further: 0% is about no effect
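Primary screen. Calcium kinetics in induced HEK293 T-REx D2 cells: compound pre-addition 180 s, EC20 dopamine, 180 s more.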
An asterisk follows results filed as active; ? = inconclusive; · = no result given; ! = repeats disagree. The list is not random: actives were taken first. Their share in the collection is about 2.4%.

SMILES | D2 ag-1 | D2 antagonist | D2 ag-2 | D2 PAM-1 | D2 PAM-2
Cc1ccc(CNC(=O)c2cc3c(s2)CS(=O)(=O)C3)cc1 | -1 | 4 | 1 | -7 | 2
Cc1ccc2scc(N3CCCCC3)c(=O)c2c1 | -1 | · | · | · | -4
CCN(CC)S(=O)(=O)c1ccc(C)c(NC(=O)CSc2ncc(C(F)(F)F)cc2Cl)c1 | 0 | -3 | -6 | -13 | -3
CCOc1cc(CNCCc2ccc(S(N)(=O)=O)cc2)ccc1OCc1ccccc1 | 0 | 4 | -3 | -10 | 41*
S=c1[nH]nc(C2CCCCC2)n1/N=C/c1ccc(Cl)cc1 | 0 | 5 | 4 | -4 | -4
O=C1C=C(c2cccc3c2Oc2ccccc2S3)C[C@@H](c2ccc(Cl)cc2)C1 | 1 | -6 | -2 | -3 | -6
CCOc1ccc(NC(=S)NC(=O)Cc2ccccc2)cc1 | -1 | 1 | 1 | -5 | 1
CCCOc1ccc(CNC(=O)CCCN2C(=O)CSc3c2c(C)nn3-c2ccccc2)cc1 | 1 | · | · | · | 6
Clc1ccc(Cl)c(OCCN2CCCC2)c1 | 1 | 47* | 4 | -5 | -14
Clc1ccc(-c2cn3c(n2)SCC3)cc1 | 0 | -12 | -5 | -5 | -8
Cc1ccc(S(N)(=O)=O)c(C)c1N1CCCC1=O | 0 | -5 | -7 | -4 | 30*
COc1cc(OC)cc(C(=O)Nc2cccc(-c3cn4ccsc4n3)c2)c1 | 0 | · | · | · | -5
O=C(O)CNC(=O)c1ccccc1NC(=O)c1ccco1 | 0 | -3 | 1 | -14 | 5
O=C1CCC(c2ccccc2)N1C(=O)c1cccnc1 (stereo unspecified) | -1 | -6 | 0 | -4 | 38*
CCc1ccc(NC(=O)C(=O)NNC(=O)c2ccc(OC)cc2)cc1 | 1 | 43* | -5 | -1 | -14
OC(COc1ccc(F)cc1)CN1CCN(c2ccccc2F)CC1 (stereo unspecified) | -1 | 87* | -7 | -21 | 1
COC(=O)c1sccc1S(=O)(=O)N(CC(=O)Nc1cccc(C)c1C)c1ccc(C)c(C)c1 | 1 | · | · | · | -10
COc1ccccc1N1CCN(CCCCN2C(=O)C3CCCCN3C2=O)CC1 (stereo unspecified) | 0 | 94* | 1 | -28 | -18
O=C1c2cccc3c(N4CCCCC4)ccc(c23)C(=O)N1c1ccc(O)cc1 | 66* | 29 | 1 | -6 | -4
CCN1CCN(C(=O)CS(=O)Cc2nc(-c3ccc(OC)cc3)oc2C)CC1 (stereo unspecified) | 0 | 40* | -5 | -4 | -14
O=C(Nc1cccc(F)c1)Nc1c[nH]c(=O)[nH]c1=O | 1 | 12 | -3 | -5 | -7
CCOc1ccc(NC(=O)Cn2ccn3nc(-c4ccc(OC)c(OC)c4)cc3c2=O)cc1 | 1 | · | · | · | 0
COc1cccc(C(=O)NC2CC3CCC(C2)N3Cc2ccccc2)c1 (stereo unspecified) | 1 | 96* | 0 | -6 | -14
COc1ccc(NC(=O)CC2C(=O)N(c3ccc(F)cc3)C(=S)N2NC(=O)c2ccc(Cl)cc2)cc1 (stereo unspecified) | -1 | 37* | -7 | -4 | -8
Cc1cccc(NC(=O)c2oc3ccccc3c2NC(=O)Cc2coc3cc(C)cc(C)c23)c1 | 1 | · | · | · | ·
SMILES | D2 ag-1 | D2 antagonist | D2 ag-2 | D2 PAM-1 | D2 PAM-2
Cc1ccc2occ(CC(=O)Nc3ccc(S(=O)(=O)N4CCC(C)CC4)cc3)c2c1 | 4 | · | · | · | -1
CCc1ccc(NS(=O)(=O)c2ccc3[nH]cc(C(=O)NCc4ccc(C)cc4)c(=O)c3c2)cc1 | 0 | · | · | · | 2
NC(=O)c1ccc(NCc2ccco2)c([N+](=O)[O-])c1 | 1 | 35* | -4 | -14 | 5
O=C(NCCO)C1(c2ccc(Cl)cc2)CCCC1 | 0 | 32* | -2 | 11 | 3
Cc1nn(CC(=O)NCCN2CCOCC2)c(=O)c2ccccc12 | 0 | 8 | -4 | -7 | 1
Nc1cnccc1C(=O)O | 4 | 43* | ? | ? | -12
CCc1nn(CCCC(=O)N2CCN(c3cc(Cl)ccc3C)CC2)c(=O)c2cc3occc3n12 | 1 | · | · | · | 2
